# According to PubChem BioAssay AID1481 (The Scripps Research Institute Molecular Screening Center, 2009):
# The campaign covered roughly 220,000 compounds. About 920 (0.42%) were called active. The entries come from a sample that favours actives as a whole. Unmarked numbers belong to inactive results. No stated cut-off is given here; in the data, active means inhibition above about 15%; inactive means the rest.
# Target: Transitional endoplasmic reticulum ATPase (Homo sapiens) (UniProt P55072)
# Test: inhibitors of human p97 ATPase, primary screen, biochemical (AID 1481);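 further: 0% = DMSO vehicle and 100% = wells lacking enzyme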
# Conditions: recombinant p97 ATPase, Kinase-Glo ATP luminescence, 3 h; at 8 µM; stronger effect = higher value
# Chain of Transitional endoplasmic reticulum ATPase (Homo sapiens) (P55072 whole entry, looked up): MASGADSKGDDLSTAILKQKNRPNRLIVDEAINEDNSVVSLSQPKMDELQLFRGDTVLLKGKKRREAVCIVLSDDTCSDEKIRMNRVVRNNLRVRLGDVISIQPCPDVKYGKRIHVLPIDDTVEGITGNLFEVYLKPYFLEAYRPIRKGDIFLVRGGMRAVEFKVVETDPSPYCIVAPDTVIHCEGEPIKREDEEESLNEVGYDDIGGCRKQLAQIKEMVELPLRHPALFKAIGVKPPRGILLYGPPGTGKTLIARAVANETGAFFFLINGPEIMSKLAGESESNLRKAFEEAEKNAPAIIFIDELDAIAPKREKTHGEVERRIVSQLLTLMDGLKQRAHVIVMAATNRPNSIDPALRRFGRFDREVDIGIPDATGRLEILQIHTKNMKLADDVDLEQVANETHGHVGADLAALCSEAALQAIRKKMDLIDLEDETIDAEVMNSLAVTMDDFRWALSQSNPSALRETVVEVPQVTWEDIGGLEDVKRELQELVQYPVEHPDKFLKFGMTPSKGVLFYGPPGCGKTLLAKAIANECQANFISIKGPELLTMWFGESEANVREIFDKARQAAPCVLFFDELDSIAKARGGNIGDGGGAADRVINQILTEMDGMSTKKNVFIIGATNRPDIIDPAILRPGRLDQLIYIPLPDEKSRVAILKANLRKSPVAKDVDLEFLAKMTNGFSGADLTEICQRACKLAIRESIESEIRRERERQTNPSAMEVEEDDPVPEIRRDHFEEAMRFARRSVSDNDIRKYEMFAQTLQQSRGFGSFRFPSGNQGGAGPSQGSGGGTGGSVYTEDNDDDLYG
row,Compound,inhibition
1,O=c1c2ccccc2nc(-c2ccccc2)n1-c1ccccn1,3.57%
2,CNC(=O)Nc1ccc(C(O)(C(=O)OC)C(F)(F)F)cc1 (stereo not given),-1.08%
3,O=c1[nH]c(CN2CC=C(c3ccccc3)CC2)nc2scc(-c3cccs3)c12,15.1% (active)
4,N=c1ccccn1Cc1ccccc1,10.5%
5,CC(=O)Nc1ccccc1C(=O)OCC(=O)c1cccc2ccccc12,-0.08%
